Source: the supplement of paper PMC11732987, “Enantioselective OTUD7B fragment discovery through chemoproteomics screening and high-throughput optimisation” (Communications Chemistry, 2025)

Tests used:
Test in all cases: log2 ratio of Biotin-Ahx-Ub-VS probe labelling (fragment/DMSO); higher = less target engagement (more negative = stronger competition), active = hit call of the paper (q ≤ 0.05, log2 ratio ≤ -1)
Conditions in all cases: compound concentration: 200 uM; treatment time: 3 h
[1] = target: USP34 (UniProt Q70CQ2)
Sequence of USP34 (Q70CQ2 whole entry, the tested form may be a part): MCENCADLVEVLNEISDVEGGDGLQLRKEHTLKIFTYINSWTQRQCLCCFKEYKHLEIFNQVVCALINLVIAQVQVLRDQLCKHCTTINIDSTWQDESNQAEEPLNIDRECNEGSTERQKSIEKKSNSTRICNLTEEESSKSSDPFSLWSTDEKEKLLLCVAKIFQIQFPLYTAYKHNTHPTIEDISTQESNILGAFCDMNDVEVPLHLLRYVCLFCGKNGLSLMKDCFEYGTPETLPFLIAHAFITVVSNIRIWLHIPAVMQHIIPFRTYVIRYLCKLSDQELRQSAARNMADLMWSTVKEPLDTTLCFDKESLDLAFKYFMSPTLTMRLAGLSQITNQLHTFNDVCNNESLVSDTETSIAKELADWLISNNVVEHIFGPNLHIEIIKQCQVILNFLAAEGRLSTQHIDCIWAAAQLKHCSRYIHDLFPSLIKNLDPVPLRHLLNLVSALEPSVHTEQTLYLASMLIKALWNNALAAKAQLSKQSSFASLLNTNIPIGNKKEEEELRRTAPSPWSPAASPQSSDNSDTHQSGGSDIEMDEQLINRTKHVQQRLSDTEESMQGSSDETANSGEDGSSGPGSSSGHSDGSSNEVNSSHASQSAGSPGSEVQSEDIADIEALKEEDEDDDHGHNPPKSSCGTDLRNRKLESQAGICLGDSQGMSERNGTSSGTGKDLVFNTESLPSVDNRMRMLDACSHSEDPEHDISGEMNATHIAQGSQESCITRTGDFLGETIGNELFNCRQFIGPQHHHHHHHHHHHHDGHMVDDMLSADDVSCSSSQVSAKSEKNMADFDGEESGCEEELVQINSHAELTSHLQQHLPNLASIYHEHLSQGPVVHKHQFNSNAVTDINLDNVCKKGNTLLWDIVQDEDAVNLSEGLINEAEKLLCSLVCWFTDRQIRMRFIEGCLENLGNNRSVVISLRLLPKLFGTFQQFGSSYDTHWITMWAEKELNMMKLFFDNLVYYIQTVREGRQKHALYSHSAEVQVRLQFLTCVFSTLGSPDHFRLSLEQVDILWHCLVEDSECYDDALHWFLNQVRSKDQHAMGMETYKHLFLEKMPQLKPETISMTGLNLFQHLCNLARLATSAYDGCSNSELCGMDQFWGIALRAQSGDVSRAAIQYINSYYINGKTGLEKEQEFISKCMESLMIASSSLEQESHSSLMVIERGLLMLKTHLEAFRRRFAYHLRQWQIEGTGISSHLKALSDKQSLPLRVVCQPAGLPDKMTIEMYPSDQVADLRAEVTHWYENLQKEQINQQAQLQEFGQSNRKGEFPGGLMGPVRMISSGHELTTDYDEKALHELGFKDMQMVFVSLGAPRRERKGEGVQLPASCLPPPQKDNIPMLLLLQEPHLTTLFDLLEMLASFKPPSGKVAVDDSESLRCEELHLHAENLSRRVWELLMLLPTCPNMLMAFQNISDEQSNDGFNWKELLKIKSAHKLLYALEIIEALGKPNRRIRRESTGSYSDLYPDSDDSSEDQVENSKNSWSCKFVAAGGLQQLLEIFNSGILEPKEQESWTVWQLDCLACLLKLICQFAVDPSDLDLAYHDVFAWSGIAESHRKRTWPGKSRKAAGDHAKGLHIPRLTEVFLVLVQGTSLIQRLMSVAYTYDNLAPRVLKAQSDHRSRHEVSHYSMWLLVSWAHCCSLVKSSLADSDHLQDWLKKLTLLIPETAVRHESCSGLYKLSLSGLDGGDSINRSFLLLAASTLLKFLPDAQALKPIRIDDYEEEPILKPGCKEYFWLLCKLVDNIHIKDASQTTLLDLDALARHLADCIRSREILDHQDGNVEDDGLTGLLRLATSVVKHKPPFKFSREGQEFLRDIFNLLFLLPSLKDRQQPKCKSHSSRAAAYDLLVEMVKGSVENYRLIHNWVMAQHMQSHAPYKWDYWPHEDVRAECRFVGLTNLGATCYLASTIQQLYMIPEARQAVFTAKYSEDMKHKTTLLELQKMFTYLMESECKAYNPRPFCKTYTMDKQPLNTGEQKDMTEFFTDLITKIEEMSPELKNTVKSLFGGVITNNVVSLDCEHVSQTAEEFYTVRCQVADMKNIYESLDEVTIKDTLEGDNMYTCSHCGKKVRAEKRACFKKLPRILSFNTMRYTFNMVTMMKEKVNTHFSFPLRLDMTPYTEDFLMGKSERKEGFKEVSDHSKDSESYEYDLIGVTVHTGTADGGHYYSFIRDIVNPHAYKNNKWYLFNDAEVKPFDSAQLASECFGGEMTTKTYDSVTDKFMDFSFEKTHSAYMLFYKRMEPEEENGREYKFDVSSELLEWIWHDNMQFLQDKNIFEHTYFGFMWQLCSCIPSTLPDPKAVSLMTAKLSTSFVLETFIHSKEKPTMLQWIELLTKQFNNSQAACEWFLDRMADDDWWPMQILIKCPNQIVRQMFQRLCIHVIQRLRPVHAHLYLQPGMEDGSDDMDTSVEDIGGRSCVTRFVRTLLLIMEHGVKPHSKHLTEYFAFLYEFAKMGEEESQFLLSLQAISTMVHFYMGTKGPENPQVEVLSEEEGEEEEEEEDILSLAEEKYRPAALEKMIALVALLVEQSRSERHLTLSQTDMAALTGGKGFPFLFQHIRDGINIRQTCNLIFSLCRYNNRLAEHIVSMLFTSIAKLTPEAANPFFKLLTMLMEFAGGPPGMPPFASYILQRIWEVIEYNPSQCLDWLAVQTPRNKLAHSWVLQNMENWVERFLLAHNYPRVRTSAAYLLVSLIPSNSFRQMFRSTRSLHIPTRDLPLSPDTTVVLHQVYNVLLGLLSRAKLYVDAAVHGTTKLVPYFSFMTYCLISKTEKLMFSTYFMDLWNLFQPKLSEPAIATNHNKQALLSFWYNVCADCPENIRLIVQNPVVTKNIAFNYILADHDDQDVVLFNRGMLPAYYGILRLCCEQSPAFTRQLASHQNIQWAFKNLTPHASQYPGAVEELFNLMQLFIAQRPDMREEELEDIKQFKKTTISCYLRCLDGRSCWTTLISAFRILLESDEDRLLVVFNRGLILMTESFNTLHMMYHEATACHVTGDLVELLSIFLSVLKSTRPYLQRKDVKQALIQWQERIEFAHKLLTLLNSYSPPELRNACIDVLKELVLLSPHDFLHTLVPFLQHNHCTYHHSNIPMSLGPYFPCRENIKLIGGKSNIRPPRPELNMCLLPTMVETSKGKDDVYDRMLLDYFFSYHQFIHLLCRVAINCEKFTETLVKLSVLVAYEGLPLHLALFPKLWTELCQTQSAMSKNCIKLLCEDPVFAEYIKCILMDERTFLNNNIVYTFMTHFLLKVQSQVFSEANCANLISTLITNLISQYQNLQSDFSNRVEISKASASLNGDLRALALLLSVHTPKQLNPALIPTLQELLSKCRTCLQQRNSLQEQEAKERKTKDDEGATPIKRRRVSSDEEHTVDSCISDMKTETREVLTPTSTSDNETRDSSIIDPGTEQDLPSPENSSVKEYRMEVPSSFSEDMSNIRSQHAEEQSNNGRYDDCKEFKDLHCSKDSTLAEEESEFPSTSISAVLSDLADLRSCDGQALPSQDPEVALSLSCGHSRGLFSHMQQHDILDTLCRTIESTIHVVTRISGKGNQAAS
How it was run: (§1)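 Fragment (200 µM) or vehicle was incubated for 3 h with triplicate HEK293T lysate samples of 495 µg, which were then treated with Biotin-Ahx-Ub-VS at 0.5 µM final for 1 h. Labelled DUBs were enriched on NeutrAvidin, digested with LysC and trypsin, and analysed by diaPASEF LC-MS/MS. Values are average log2 fragment/vehicle ratios from an unpaired t-test on global-median-normalised Spectronaut label-free quantities, using proteins with ≥2 unique peptides.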

[2] = target: T1, USP36 (UniProt Q9P275)
T1 sequence (whole entry): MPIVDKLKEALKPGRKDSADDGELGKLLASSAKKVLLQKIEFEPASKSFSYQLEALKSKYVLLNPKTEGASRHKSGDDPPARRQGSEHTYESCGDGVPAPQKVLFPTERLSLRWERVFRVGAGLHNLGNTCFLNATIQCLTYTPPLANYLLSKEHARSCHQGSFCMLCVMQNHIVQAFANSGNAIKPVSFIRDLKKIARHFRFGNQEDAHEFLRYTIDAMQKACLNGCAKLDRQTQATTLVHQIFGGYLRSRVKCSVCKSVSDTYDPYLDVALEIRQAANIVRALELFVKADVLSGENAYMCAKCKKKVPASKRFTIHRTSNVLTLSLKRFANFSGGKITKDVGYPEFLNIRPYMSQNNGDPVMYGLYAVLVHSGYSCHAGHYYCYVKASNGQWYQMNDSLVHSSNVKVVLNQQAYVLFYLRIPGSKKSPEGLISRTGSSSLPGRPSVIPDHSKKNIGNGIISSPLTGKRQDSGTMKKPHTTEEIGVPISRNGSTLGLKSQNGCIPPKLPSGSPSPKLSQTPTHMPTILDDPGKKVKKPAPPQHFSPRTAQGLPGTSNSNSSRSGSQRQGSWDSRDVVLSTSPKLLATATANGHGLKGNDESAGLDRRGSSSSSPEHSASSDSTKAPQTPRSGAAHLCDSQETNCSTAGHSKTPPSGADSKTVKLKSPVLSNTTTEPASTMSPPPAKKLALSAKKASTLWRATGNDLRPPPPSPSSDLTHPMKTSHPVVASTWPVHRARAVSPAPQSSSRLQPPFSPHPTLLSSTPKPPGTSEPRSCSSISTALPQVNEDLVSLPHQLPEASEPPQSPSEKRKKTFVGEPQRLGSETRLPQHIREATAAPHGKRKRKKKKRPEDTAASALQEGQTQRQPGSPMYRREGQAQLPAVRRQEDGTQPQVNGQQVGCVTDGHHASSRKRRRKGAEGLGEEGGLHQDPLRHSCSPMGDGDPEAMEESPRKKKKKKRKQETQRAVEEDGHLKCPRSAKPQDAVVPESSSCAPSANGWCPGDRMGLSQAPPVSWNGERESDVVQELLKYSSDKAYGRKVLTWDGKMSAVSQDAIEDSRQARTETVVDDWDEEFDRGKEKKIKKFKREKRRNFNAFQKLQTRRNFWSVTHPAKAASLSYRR
How it was run: as §1

[3] = target: T2, USP38 (UniProt Q8NB14)
T2 sequence (whole entry): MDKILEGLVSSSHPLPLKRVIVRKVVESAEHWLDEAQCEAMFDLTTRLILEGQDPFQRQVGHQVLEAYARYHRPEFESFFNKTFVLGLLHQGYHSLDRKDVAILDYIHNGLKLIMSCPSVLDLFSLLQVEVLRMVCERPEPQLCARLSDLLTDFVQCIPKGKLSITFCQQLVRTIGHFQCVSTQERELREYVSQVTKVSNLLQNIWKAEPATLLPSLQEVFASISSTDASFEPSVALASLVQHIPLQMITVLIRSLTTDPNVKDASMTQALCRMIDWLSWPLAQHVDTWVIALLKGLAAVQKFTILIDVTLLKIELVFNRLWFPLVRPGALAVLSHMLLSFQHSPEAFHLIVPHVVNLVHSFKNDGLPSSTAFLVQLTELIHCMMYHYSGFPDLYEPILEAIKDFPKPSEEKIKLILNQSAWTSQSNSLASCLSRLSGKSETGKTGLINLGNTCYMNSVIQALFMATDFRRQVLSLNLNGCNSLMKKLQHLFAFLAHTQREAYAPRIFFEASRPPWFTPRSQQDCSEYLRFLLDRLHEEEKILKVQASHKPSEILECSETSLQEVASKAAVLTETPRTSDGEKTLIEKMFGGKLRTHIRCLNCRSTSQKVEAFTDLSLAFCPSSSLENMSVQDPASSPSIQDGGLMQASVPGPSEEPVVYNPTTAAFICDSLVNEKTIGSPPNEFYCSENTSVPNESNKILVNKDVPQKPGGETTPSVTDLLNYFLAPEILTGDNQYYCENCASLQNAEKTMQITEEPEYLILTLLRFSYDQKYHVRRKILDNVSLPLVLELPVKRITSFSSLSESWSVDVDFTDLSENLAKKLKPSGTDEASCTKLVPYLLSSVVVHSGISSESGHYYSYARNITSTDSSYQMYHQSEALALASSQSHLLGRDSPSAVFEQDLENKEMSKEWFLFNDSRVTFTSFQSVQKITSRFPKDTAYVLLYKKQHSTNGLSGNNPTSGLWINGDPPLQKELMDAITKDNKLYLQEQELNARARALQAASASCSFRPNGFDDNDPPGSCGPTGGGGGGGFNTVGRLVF
How it was run: as §1

[4] = target: T3, USP39 (UniProt Q53GS9)
T3 sequence (whole entry): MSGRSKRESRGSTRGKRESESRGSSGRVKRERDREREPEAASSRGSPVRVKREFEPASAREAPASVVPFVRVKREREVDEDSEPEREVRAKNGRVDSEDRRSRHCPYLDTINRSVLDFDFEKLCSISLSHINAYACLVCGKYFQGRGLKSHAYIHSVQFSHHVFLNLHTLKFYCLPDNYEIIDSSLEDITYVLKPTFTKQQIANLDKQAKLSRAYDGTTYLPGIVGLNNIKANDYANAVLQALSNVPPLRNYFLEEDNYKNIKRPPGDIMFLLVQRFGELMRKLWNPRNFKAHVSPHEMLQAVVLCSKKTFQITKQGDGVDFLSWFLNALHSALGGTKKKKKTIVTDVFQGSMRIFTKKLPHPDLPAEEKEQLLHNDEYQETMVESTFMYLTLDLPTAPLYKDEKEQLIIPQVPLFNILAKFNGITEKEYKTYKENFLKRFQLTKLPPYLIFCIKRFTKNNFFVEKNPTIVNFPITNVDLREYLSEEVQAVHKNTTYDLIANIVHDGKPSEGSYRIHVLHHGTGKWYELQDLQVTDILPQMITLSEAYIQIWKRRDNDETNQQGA
How it was run: as §1

[5] = target: T4, USP4 (UniProt Q13107)
T4 sequence (whole entry): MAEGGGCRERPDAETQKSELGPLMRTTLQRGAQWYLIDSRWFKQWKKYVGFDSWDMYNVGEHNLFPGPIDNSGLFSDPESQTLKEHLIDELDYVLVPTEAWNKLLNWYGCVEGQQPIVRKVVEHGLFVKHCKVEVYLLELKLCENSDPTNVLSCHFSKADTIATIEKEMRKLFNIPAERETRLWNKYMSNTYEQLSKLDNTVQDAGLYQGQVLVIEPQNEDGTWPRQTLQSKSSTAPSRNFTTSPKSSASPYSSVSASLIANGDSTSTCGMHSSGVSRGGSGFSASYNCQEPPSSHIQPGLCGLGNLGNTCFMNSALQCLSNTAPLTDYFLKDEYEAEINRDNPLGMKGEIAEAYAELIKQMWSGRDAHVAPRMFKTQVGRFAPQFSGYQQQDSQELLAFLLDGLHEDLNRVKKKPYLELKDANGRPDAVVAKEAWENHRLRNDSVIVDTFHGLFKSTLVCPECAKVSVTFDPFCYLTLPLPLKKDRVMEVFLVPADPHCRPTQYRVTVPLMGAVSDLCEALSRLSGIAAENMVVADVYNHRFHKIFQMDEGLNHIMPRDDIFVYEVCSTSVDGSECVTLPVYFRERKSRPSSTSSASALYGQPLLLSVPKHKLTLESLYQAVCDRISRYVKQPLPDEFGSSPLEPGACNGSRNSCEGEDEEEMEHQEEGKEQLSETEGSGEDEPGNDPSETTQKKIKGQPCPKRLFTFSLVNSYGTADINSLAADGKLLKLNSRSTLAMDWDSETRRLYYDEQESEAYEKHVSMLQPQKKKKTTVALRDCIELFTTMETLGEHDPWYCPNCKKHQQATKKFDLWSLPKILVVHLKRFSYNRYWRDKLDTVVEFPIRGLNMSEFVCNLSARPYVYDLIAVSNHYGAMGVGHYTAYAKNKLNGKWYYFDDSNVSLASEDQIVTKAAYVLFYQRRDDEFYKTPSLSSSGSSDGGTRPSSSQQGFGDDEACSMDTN
How it was run: as §1

Measured: log2 ratio of Biotin-Ahx-Ub-VS probe labelling

Cc1cccc(N2CCC(NC(=O)CCl)C2=O)c1 (stereo not given)
inactive: [1] 0.0479 | [2] -0.0247 | [3] -0.169 | [4] -0.32 | [5] -0.134
